From PubChem BioAssay AID1159580 (chemical genetic matrix, 2015)
About 2,000 (36%) of roughly 5,500 compounds were called active. Inconclusive results (about 18%) are left out. This is one part of the list. A number with no mark means an inactive call. Cut-off read from the data, not from the text of the source: active = normalized growth mostly below about 0.91 (no sharp cut-off); inconclusive = no clear call, values can overlap the other calls; inactive = mostly above about 0.92.

Assay: chemical genetic growth profiling, strain panel (AID 1159580);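 note: tested at 20 µM; growth read once vehicle control cultures reached saturation at 30 °C; 1 = growth at the plate median or of vehicle wells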
Conditions: S. cerevisiae deletion strains, growth OD

**Q.** Which results are given for `CC(C)[C@@]1(NC(=O)[C@@H]2C=C3c4cccc5[nH]cc(c45)C[C@H]3N(C)C2)O[C@@]2(O)[C@@H]3CCCN3C(=O)[C@H](Cc3ccccc3)N2C1=O`?
**A.** normalized growth (locus YAL040C, strain CLN3, stronger effect = lower value): 0.989; normalized growth (locus YCL061C, strain MRC1 (second series), stronger effect = lower value): 0.996; normalized growth (locus YDR363W, strain ESC2, stronger effect = lower value): 0.993; normalized growth (locus YER002W, strain NOP16, stronger effect = lower value): 0.998; normalized growth (locus YMR263W, strain SAP30, stronger effect = lower value): 0.999; normalized growth (locus YMR307W, strain GAS1, stronger effect = lower value): 0.982; normalized growth (locus YNL153C, strain GIM3, stronger effect = lower value): 0.99; normalized growth (locus YNL175C, strain NOP13, stronger effect = lower value): 1.01; normalized growth (locus YNL197C, strain WHI3, stronger effect = lower value): 1; normalized growth (locus YNL224C, strain SQS1, stronger effect = lower value): 0.972; normalized growth (locus YOR083W, strain WHI5 (second series), stronger effect = lower value): 1.04; normalized growth (locus YPL055C, strain LGE1, stronger effect = lower value): 0.99; normalized growth (locus YPL241C, strain CIN2, stronger effect = lower value): 0.998

**Q.** For `Cc1c(Cl)cccc1NC(=S)N1CCCN(c2ccc(C(F)(F)F)cc2[N+](=O)[O-])CC1`, which normalized growth (locus YAR019C, strain CDC15, stronger effect = lower value) is on record?
**A.** Its normalized growth is 0.991.

**Q.** What about the normalized growth (locus YBL105C, strain PKC1, stronger effect = lower value) of the same molecule?
**A.** Its normalized growth is 0.979.

**Q.** What about the normalized growth (locus YBR135W, strain CKS1, stronger effect = lower value) of the same molecule?
**A.** Its normalized growth is 0.992.

**Q.** And the normalized growth (locus YBR136W, strain MEC1, stronger effect = lower value)?
**A.** The normalized growth was 0.971.

**Q.** And the normalized growth (locus YBR160W, strain CDC28, stronger effect = lower value)?
**A.** Its normalized growth is 0.994.

**Q.** What about the normalized growth (locus YDL017W, strain CDC7, stronger effect = lower value) of the same molecule?
**A.** Its normalized growth is 0.993.

**Q.** What about the normalized growth (locus YDL028C, strain MPS1, stronger effect = lower value) of the same molecule?
**A.** The normalized growth was 0.995.

**Q.** What about the normalized growth (locus YDL101C, strain DUN1, stronger effect = lower value) of the same molecule?
**A.** Its normalized growth is 0.977.

**Q.** And the normalized growth (locus YDL108W, strain KIN28, stronger effect = lower value)?
**A.** Its normalized growth is 0.978.

**Q.** And the normalized growth (locus YDL132W, strain cdc53, stronger effect = lower value)?
**A.** The normalized growth was 0.986.

**Q.** What about the normalized growth (locus YDL214C, strain PRR2, stronger effect = lower value) of the same molecule?
**A.** Its normalized growth is 0.971.

**Q.** And the normalized growth (locus YDR052C, strain DBF4, stronger effect = lower value)?
**A.** Its normalized growth is 0.991.

**Q.** And the normalized growth (locus YDR054C, strain cdc34, stronger effect = lower value)?
**A.** Its normalized growth is 0.976.

**Q.** And the normalized growth (locus YDR226W, strain ADK1, stronger effect = lower value)?
**A.** The normalized growth was 0.987.

**Q.** And the normalized growth (locus YDR477W, strain SNF1, stronger effect = lower value)?
**A.** Its normalized growth is 0.983.

**Q.** What about the normalized growth (locus YER123W, strain YCK3, stronger effect = lower value) of the same molecule?
**A.** The normalized growth was 0.988.

**Q.** What about the normalized growth (locus YER133W, strain GLC7, stronger effect = lower value) of the same molecule?
**A.** The normalized growth was 0.969.

**Q.** And the normalized growth (locus YFL009W, strain cdc4, stronger effect = lower value)?
**A.** Its normalized growth is 0.98.

**Q.** What about the normalized growth (locus YFL029C, strain CAK1, stronger effect = lower value) of the same molecule?
**A.** Its normalized growth is 0.994.

**Q.** And the normalized growth (locus YFR003C, strain YPI1, stronger effect = lower value)?
**A.** Its normalized growth is 0.987.

**Q.** And the normalized growth (locus YFR019W, strain FAB1, stronger effect = lower value)?
**A.** The normalized growth was 0.957.

**Q.** What about the normalized growth (locus YFR028C, strain CDC14, stronger effect = lower value) of the same molecule?
**A.** Its normalized growth is 0.995.

**Q.** What about the normalized growth (locus YGR040W, strain KSS1, stronger effect = lower value) of the same molecule?
**A.** Its normalized growth is 0.98.

**Q.** And the normalized growth (locus YGR052W, strain FMP48, stronger effect = lower value)?
**A.** Its normalized growth is 1.04.

**Q.** And the normalized growth (locus YGR092W, strain DBF2, stronger effect = lower value)?
**A.** The normalized growth was 0.964.

**Q.** And the normalized growth (locus YHR030C, strain SLT2, stronger effect = lower value)?
**A.** The normalized growth was 0.842 (active).

**Q.** What about the normalized growth (locus YHR079C, strain IRE1, stronger effect = lower value) of the same molecule?
**A.** The normalized growth was 0.89.

**Q.** What about the normalized growth (locus YHR082C, strain KSP1, stronger effect = lower value) of the same molecule?
**A.** Its normalized growth is 1.06.

**Q.** What about the normalized growth (locus YHR205W, strain SCH9, stronger effect = lower value) of the same molecule?
**A.** Its normalized growth is 1.

**Q.** What about the normalized growth (locus YIL147C, strain SLN1, stronger effect = lower value) of the same molecule?
**A.** The normalized growth was 0.989.

**Q.** What about the normalized growth (locus YJL095W, strain BCK1, stronger effect = lower value) of the same molecule?
**A.** The normalized growth was 1.01.

**Q.** And the normalized growth (locus YJL128C, strain PBS2, stronger effect = lower value)?
**A.** Its normalized growth is 0.942.

**Q.** What about the normalized growth (locus YJL157C, strain FAR1, stronger effect = lower value) of the same molecule?
**A.** The normalized growth was 0.951.

**Q.** And the normalized growth (locus YJR016C, strain ILV3, stronger effect = lower value)?
**A.** Its normalized growth is 0.982.

**Q.** And the normalized growth (locus YJR066W, strain TOR1 (second series), stronger effect = lower value)?
**A.** Its normalized growth is 0.974.

**Q.** And the normalized growth (locus YJR066W, strain TOR1, stronger effect = lower value)?
**A.** The normalized growth was 1.02.

**Q.** And the normalized growth (locus YKL048C, strain ELM1, stronger effect = lower value)?
**A.** Its normalized growth is 0.984.

**Q.** And the normalized growth (locus YKL067W, strain YNK1, stronger effect = lower value)?
**A.** Its normalized growth is 0.974.

**Q.** And the normalized growth (locus YKL101W, strain HSL1, stronger effect = lower value)?
**A.** The normalized growth was 0.988.

**Q.** What about the normalized growth (locus YKL193C, strain SDS22, stronger effect = lower value) of the same molecule?
**A.** Its normalized growth is 0.995.

**Q.** What about the normalized growth (locus YKL203C, strain TOR2, stronger effect = lower value) of the same molecule?
**A.** The normalized growth was 1.01.

**Q.** And the normalized growth (locus YLR113W, strain HOG1, stronger effect = lower value)?
**A.** The normalized growth was 0.859 (active).

**Q.** What about the normalized growth (locus YLR133W, strain CKI1, stronger effect = lower value) of the same molecule?
**A.** Its normalized growth is 0.955.

**Q.** What about the normalized growth (locus YLR403W, strain SFP1, stronger effect = lower value) of the same molecule?
**A.** Its normalized growth is 0.952.

**Q.** And the normalized growth (locus YML070W, strain DAK1, stronger effect = lower value)?
**A.** The normalized growth was 0.992.

**Q.** What about the normalized growth (locus YMR001C, strain CDC5, stronger effect = lower value) of the same molecule?
**A.** The normalized growth was 0.961.

**Q.** And the normalized growth (locus YMR205C, strain PFK2 (second series), stronger effect = lower value)?
**A.** The normalized growth was 0.979.

**Q.** What about the normalized growth (locus YMR277W, strain FCP1, stronger effect = lower value) of the same molecule?
**A.** Its normalized growth is 0.997.

**Q.** What about the normalized growth (locus YNL006W, strain LST8, stronger effect = lower value) of the same molecule?
**A.** Its normalized growth is 0.982.

**Q.** And the normalized growth (locus YNL020C, strain ARK1, stronger effect = lower value)?
**A.** The normalized growth was 0.972.

**Q.** And the normalized growth (locus YNL161W, strain CBK1, stronger effect = lower value)?
**A.** The normalized growth was 0.979.

**Q.** What about the normalized growth (locus YNL183C, strain NPR1, stronger effect = lower value) of the same molecule?
**A.** The normalized growth was 1.05.

**Q.** What about the normalized growth (locus YNL207W, strain RIO2, stronger effect = lower value) of the same molecule?
**A.** The normalized growth was 0.982.

**Q.** And the normalized growth (locus YNL222W, strain SSU72, stronger effect = lower value)?
**A.** Its normalized growth is 0.984.

**Q.** And the normalized growth (locus YNL307C, strain MCK1 (second series), stronger effect = lower value)?
**A.** The normalized growth was 0.964.

**Q.** What about the normalized growth (locus YOL078W, strain AVO1, stronger effect = lower value) of the same molecule?
**A.** Its normalized growth is 0.989.

**Q.** What about the normalized growth (locus YOL136C, strain PFK27, stronger effect = lower value) of the same molecule?
**A.** The normalized growth was 0.965.

**Q.** And the normalized growth (locus YOR061W, strain CKA2, stronger effect = lower value)?
**A.** The normalized growth was 0.963.

**Q.** What about the normalized growth (locus YOR119C, strain RIO1, stronger effect = lower value) of the same molecule?
**A.** The normalized growth was 1.05.

**Q.** And the normalized growth (locus YOR231W, strain MKK1, stronger effect = lower value)?
**A.** Its normalized growth is 0.993.

**Q.** And the normalized growth (locus YOR329C, strain SCD5, stronger effect = lower value)?
**A.** Its normalized growth is 0.981.

**Q.** And the normalized growth (locus YPL031C, strain PHO85, stronger effect = lower value)?
**A.** Its normalized growth is 0.979.

**Q.** What about the normalized growth (locus YPL153C, strain RAD53, stronger effect = lower value) of the same molecule?
**A.** The normalized growth was 1.

**Q.** And the normalized growth (locus YPL204W, strain HRR25, stronger effect = lower value)?
**A.** Its normalized growth is 0.931.

**Q.** What about the normalized growth (locus YPL209C, strain IPL1, stronger effect = lower value) of the same molecule?
**A.** The normalized growth was 0.99.

**Q.** And the normalized growth (locus YPL256C, strain CLN2, stronger effect = lower value)?
**A.** Its normalized growth is 0.866.

**Q.** What about the normalized growth (locus YPR025C, strain CCL1, stronger effect = lower value) of the same molecule?
**A.** The normalized growth was 0.99.

**Q.** What about the normalized growth (locus YPR106W, strain ISR1, stronger effect = lower value) of the same molecule?
**A.** Its normalized growth is 0.969.

**Q.** And the normalized growth (locus YPR111W, strain DBF20, stronger effect = lower value)?
**A.** Its normalized growth is 0.956.

**Q.** What about the normalized growth (strain NNK1, stronger effect = lower value) of the same molecule?
**A.** The normalized growth was 0.985.

**Q.** What about the normalized growth (strain TSCII, stronger effect = lower value) of the same molecule?
**A.** Its normalized growth is 0.981.
